A short description of assay [1]: NCI Yeast Anticancer Drug Screen. Data for the rad50 strain (AID 155).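 Further: 0% = growth of vehicle-only cultures of the same strain.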 Particulars: S. cerevisiae rad50 strain growth inhibition; at 50.0 µM; hits give high values. In short, it runs like this: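 Inhibition values express reduced yeast growth in compound-treated cultures relative to vehicle-treated controls.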
Assay [2] can be described thus: NCI Yeast Anticancer Drug Screen. Data for the mec2-1 strain (AID 157). The note with it: S. cerevisiae mec2-1 strain, at 50.0 µM, hits give high values. In short, it runs like this:
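Mutant yeast (mec2-1) grown with compound; growth inhibition relative to vehicle control reported.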

Assay [3] is described as follows: NCI Yeast Anticancer Drug Screen. Data for the sgs1 mgt1 strain (AID 161).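 Further: 0% = growth of cultures given vehicle only.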 Particulars: S. cerevisiae sgs1 mgt1 strain, at 50.0 µM, hits give high values. In short, it runs like this: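 This yeast growth screen uses a strain with defined DNA-repair lesions; compound-treated growth is compared with vehicle-treated growth.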
Assay [4] is described as follows: NCI Yeast Anticancer Drug Screen. Data for the cln2 rad14 strain (AID 165).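 Further: 0% = growth equal to vehicle treated cultures.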 The note with it: S. cerevisiae cln2 rad14 strain, at 50.0 µM, hits give high values. In short, it runs like this: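 Readout is yeast growth inhibition versus vehicle-treated controls, using a strain with cln2 and rad14 alterations exposed to compound.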
Assay [5] is described as follows: NCI Yeast Anticancer Drug Screen. Data for the bub3 strain (AID 167). The note with it: S. cerevisiae bub3 mutant strain, at 50.0 µM, hits give high values. In outline:
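Steps: expose the mutant yeast strain to compound; grow alongside vehicle-treated cultures; measure growth; express inhibition against the vehicle cultures.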

Assay [6] in a line: NCI Yeast Anticancer Drug Screen. Data for the mlh1 rad18 strain (AID 175). Particulars: S. cerevisiae mlh1 rad18 strain growth inhibition; at 50.0 µM; hits give high values. In outline: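 Genetically defined yeast (DNA repair-deficient) exposed to compounds; growth inhibition determined relative to vehicle.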

This is an account of results in PubChem BioAssay (NCI).

SMILES strings stand for the structures. Compounds without any hit were thinned out: in the full panel of roughly 79,000, 15% have a hit. Unmarked numbers belong to inactive results. Calls of active or inactive are those of the source. No stated cut-off is given here; in the data, active means growth inhibition above about 70%; inactive means the rest.

Turning to `C=CCOc1ccc(C2C(C(=O)OCC)C(=O)CC(C)(O)C2C(=O)OCC)cc1OC` (stereo unspecified), the growth inhibition in assay [1] is -6.25%; in assay [2], -11.3%; in assay [3], -7.15%; in assay [4], -24%; in assay [5] it was 1.35%; in assay [6], -7.45%.

With `Nc1ccc(S(=O)(=O)NO)cc1`, the growth inhibition in assay [1] is -12.1%; in assay [2], -3.95%; in assay [3], -2.55%; in assay [4], -27.1%; in assay [5] it was -2.2%; in assay [6], 11.3%.

On to `CCOC(=O)OCCCc1ccccc1`, for which the growth inhibition in assay [1] was -8.95%; in assay [2], -2.95%; in assay [3], -8.8%; in assay [4], -15.4%; in assay [5], -7.55%; in assay [6], -6.8%.

`Nc1ccc2c(c1)Cc1c-2cc(Cl)c(N)c1Cl`: the growth inhibition in assay [1] is 8.85%; in assay [2], -0.65%; in assay [3] it was -18.8%; in assay [4], 6.5%; in assay [5] it was 13.8%; in assay [6], 6.2%.

As to `Clc1ccc(CSc2nnc(SCc3ccc(Cl)cc3)c3[nH]cnc23)cc1`, the growth inhibition was 14.2% in assay [1]; 0.05% in assay [2]; 20.9% in assay [3]; 25.9% in assay [4]; -3.2% in assay [5]; -11.7% in assay [6].

As to `CCCCC#CCN(CCCC)CCCC`, the growth inhibition in assay [1] was -19.6%; in assay [2], 1%; in assay [3] it was -2.55%; in assay [4] it was 13.3%; in assay [5], 11.3%; in assay [6], -29%.

Regarding `COC(=O)C1=C(c2ccccc2)c2ccc3ccccc3c2C1c1ccccc1` (stereo unspecified), the growth inhibition in assay [1] is 40.1%; in assay [2] it was -8.25%; in assay [3], 22.9%; in assay [4] it was 12.4%; in assay [5] it was 6.15%; in assay [6], 25.2%.

As for `CCC(C)(C)C(O)c1ccc2c(c1)OCO2` (stereo unspecified), the growth inhibition in assay [1] was -0.2%; in assay [2], -13.2%; in assay [3] it was 4.1%; in assay [4], -7.65%; in assay [5], 1.3%; in assay [6], -28.5%.

As to `CC(C)OC(=O)Oc1ccc(Cl)cc1`, the growth inhibition in assay [1] is 6.05%; in assay [2] it was -13.1%; in assay [3], 7.4%; in assay [4], -46.1%; in assay [5], -11.8%; in assay [6], 9.8%.

As to `O=C(O)C1c2ccccc2-c2ccccc21`, the growth inhibition in assay [1] was 52.4%; in assay [2], 31.6%; in assay [3], 41.5%; in assay [4], -37.7%; in assay [5], 37.6%; in assay [6] it was 39%.

In the case of `C=CC(O)C(O)C=C` (stereo unspecified), the growth inhibition in assay [1] is 15.1%; in assay [2], -9%; in assay [3] it was 20.4%; in assay [4], 8.25%; in assay [5], 12.9%; in assay [6], 17.2%.

Take `Cc1ccccc1NC(=S)NC(=O)c1ccccc1`: the growth inhibition in assay [1] is 30.9%; in assay [2] it was 19.2%; in assay [3], 62.8%; in assay [4], -34.8%; in assay [5], 64%; in assay [6], 48.2%.

On to `COC(=O)C(CCC1(C)OCCO1)=[N+]=[N-]`, for which the growth inhibition in assay [1] is -7.05%; in assay [2], 0.95%; in assay [3], -15.1%; in assay [4] it was 2.85%; in assay [5], -19.1%; in assay [6] it was -16%.

With `CN(C)CCCNC(=O)Nc1ccc(Cl)cc1`, the growth inhibition in assay [1] was 8.15%; in assay [2], 8.15%; in assay [3] it was 0.15%; in assay [4], 11.8%; in assay [5], -0.35%; in assay [6], 12.8%.

On to `Cc1cc(Cl)ccc1NC(=O)C(=O)C(C(=O)c1ccccc1)C1OC(=O)c2ccccc21` (stereo unspecified), for which the growth inhibition in assay [1] was 20.9%; in assay [2], -7.45%; in assay [3] it was 14.2%; in assay [4] it was 14.6%; in assay [5], -3.25%; in assay [6], -9.75%.

Take `COC(=O)C(Cc1[nH]c(N=Nc2ccc(Br)cc2)nc1N=Nc1ccc(Br)cc1)NC(C)=O` (stereo unspecified): the growth inhibition is 43% in assay [1]; -1% in assay [2]; 27.1% in assay [3]; -11.1% in assay [4]; -3.55% in assay [5]; -5.25% in assay [6].

Consider `O=C1C=C(NCC(c2ccccc2)c2ccccc2)C(=O)c2ncccc21`, for which the growth inhibition in assay [1] is 33.2%; in assay [2] it was 24.8%; in assay [3] it was 43%; in assay [4] it was 34.9%; in assay [5], 40.9%; in assay [6], 77.8% (active).

Consider `CCCCCCC(O)Cc1ccccc1` (stereo unspecified), for which the growth inhibition in assay [1] was 5.95%; in assay [2] it was 5.1%; in assay [3] it was -5.5%; in assay [4], -12.3%; in assay [5], -24.9%; in assay [6], 1.2%.

`C/C(=N/O)c1ccc(O)cc1O`: the growth inhibition in assay [1] is -16.7%; in assay [2] it was -1.2%; in assay [3], 3.65%; in assay [4], -8.6%; in assay [5], 5.15%; in assay [6], 13.8%.

Regarding `Cn1ncc2c(NCCc3ccccc3)nc(Cl)nc21`, the growth inhibition in assay [1] was 19.8%; in assay [2], -18.3%; in assay [3] it was 5.15%; in assay [4], 11.2%; in assay [5], 8.1%; in assay [6] it was 30.2%.

In the case of `CC(C)CCCC(C)C1CCC2C3C(=O)C=C4C=CCCC4(C)C3CCC12C` (stereo unspecified), the growth inhibition in assay [1] was 5.95%; in assay [2], 11.2%; in assay [3], 34.1%; in assay [4], 9.55%; in assay [5], 5.9%; in assay [6], 10.5%.
